# According to ChEMBL document CHEMBL3988442, “University of Dundee, Small-Polar-MMV Screening Library” (2021):
# Screen size: about 48,000 compounds; about 13,000 (27%) showed an effect of 50% or more. The list shows a part of the results.
# System: Wolbachia pipientis
# Test: Anti-Wolbachia Cell-Based Screen
# Assay type: functional
# Design: scale not given: in the data most compounds retested in dose-response had high values
# Details: 5 µM
row,Structure (SMILES),Percent Effect [%]
1,COCCCN1C(=O)CC[C@H]2CN(Cc3ccc4occc4c3)CC[C@H]21,-8.694
2,CCN1Cc2nc(OC)c(CNC(=O)C3CCCN(C)C3)cc2C1=O (centres undefined),93.23
3,Cc1cc(C(F)(F)F)nc(CCNC(C)Cn2nc(C)cc2C)n1 (centres undefined),119.2
4,Cc1nonc1CN(C)Cc1c[nH]nc1-c1ccc(F)cc1F,1.804
5,O=C(CCn1ccc2ccc(F)cc21)/N=c1\[nH]nc(C2CCCO2)s1 (centres undefined),105.1
6,O=C(NC1CCCC1)c1nc2c(o1)CN(CCO)C2,4.983
7,COC(CNC(=O)N1CCC(n2cncn2)CC1)c1ccccc1 (centres undefined),1.274
8,COc1c(CNC2CCc3c(Cl)cccc32)c(C)nn1C.Cl (centres undefined),-6.251
9,CC(C)c1nnc2n1CCN(C(=O)c1cccc(C(F)(F)F)c1)C2,-7.984
10,Cc1cc(C(=O)N2CCCC(c3nccn3Cc3ccncc3)C2)no1 (centres undefined),10.63
11,CC(NC(=O)Nc1cccnc1N1CCOCC1)c1ccncc1 (centres undefined),-4.832
12,Cc1cc(C(=O)N2CCN(Cc3ccco3)C(CCO)C2)cc(=O)[nH]1 (centres undefined),-4.439
13,Cc1cccc(C(C)CNC(=O)N2CCC3(C2)OCCO3)c1 (centres undefined),-6.289
14,CCCc1cc(=O)[nH]c(SCc2ccccn2)n1,119.2
15,N#Cc1ccc(CN2C[C@@H]3OCC(=O)N(CC(N)=O)[C@@H]3C2)cc1,-3.646
16,CCn1nc(C)cc1C(=O)N1C[C@@H](CN(C)C)[C@@H](CO)C1,107.3
17,COCCN1C(=O)[C@]2(CC[C@@H]3CN(S(=O)(=O)CC(C)C)C[C@@H]32)N=C1C,-14.47
18,CC(C)C1=NOC2(CCN(C(=O)C3CCCC3)CC2)C1,98.86
19,CCc1nncn1CCNC(=O)N1CCN(Cc2ccccc2)CC1,122
20,O=C1CC2(CCN(C(=O)c3ccccn3)CC2)Oc2c(Cl)cc(Cl)cc21,107.9
21,O[C@@]1(CNCCOc2ccccc2)CCCN2CCCC[C@@H]21,-8.201
22,COCCc1noc(CNC(=O)C2CC(=O)N(C(C)(C)C)C2)n1 (centres undefined),-10.49
23,CN(C)C(=O)c1cc2ncc(C(=O)NC3CCCC3)cc2n1C,130.7
24,CNC(=O)NC(=O)C(C)N1CCCc2cc(OC)ccc2C1 (centres undefined),-11.16

row,Structure (SMILES),Percent Effect [%]
1,Cc1cccc(O[C@H]2COCCN(C3CCC3)C2)n1,0.8237
2,CNC(=O)C1CCN(C(=O)c2coc(COc3ccc(OC)cc3)n2)C1 (centres undefined),-10.95
3,CN(C)[C@@H]1CCN(c2ncccn2)[C@H]1Cc1cccnc1.O=C(O)C(F)(F)F.O=C(O)C(F)(F)F,5.907
4,CC(C)C(=O)NC1CCCc2nc(N3CCOCC3)ncc21 (centres undefined),72.33
5,N#Cc1cc(F)c(NCCc2cccnc2)c(F)c1,0.2383
6,CNC(=O)C(CCSC)NC(=O)c1ccc2ccccc2n1 (centres undefined),4.672
7,CC(C)CC(NCc1cccs1)c1ccccn1 (centres undefined),107.8
8,CCc1c(C)sc2ncnc(N3C[C@H](O)[C@@H](N4CCCC4)C3)c12,10.47
9,O=C(O)C(F)(F)F.O=C(c1ccccn1)N1CCc2ncc(Cn3cccn3)n2CC1,108.7
10,CN1CC2(CCN(C(=O)CCCOCc3ccccc3)C2)OC1=O (centres undefined),107.9
11,Cn1cc(C2CCCN2C(=O)c2cnc(-c3cccs3)s2)cn1 (centres undefined),79.27
12,COc1ccccc1CN(C)c1nc2c(cnn2C)c(=O)[nH]1,-4.184
13,CCC1(C(=O)O)CCCN(C(=O)c2ccc(N3CCN(C)CC3)cc2)C1 (centres undefined),4.53
14,CN(C)C(=O)CN1C[C@@H]2CC[C@H](C1)N(Cc1ccccc1C#N)C2,-40.35
15,CC(=O)N1CCN(Cc2ccco2)CC2(CC(=O)N(C)C2)C1.O=C(O)C(F)(F)F (centres undefined),97.89
16,Cc1cc(NC(=O)NCCc2cccnc2)n(C)n1,-22.8
17,Cc1csc(N2CCCN(C(=O)CCN3CCCC3=O)CC2)n1,4.733
18,Cn1cc(C(C)(O)CNc2ccccn2)cn1 (centres undefined),-0.1049
19,O=C(NCCCOCC1CC1)Nc1ccc(F)cc1,3.334
20,CN(Cc1ncc[nH]1)c1nc(-c2ccccn2)nc2c1CCNCC2,-0.01551
21,c1cnn(CCNCCCOc2ccc3c(c2)OCO3)c1,-9.966
22,Cc1cnc(N2CCC3(CC2)CC(NC(=O)C(C)C)CO3)nc1 (centres undefined),-15.93
23,CC(C)CCN(c1cn[nH]c1)S(=O)(=O)c1cccc(C#N)c1,-0.3515
24,CCOCCC(=O)N(C)Cc1noc(C(C)C)n1,-6.768

row,Structure (SMILES),Percent Effect [%]
1,Cc1nc(C2CCCN2CC(=O)Nc2c(C)n[nH]c2C)no1 (centres undefined),89.73
2,O=C(c1cccc(O)n1)N1CCC(O)(CN2CCC(F)(F)CC2)C1 (centres undefined),119.2
3,CCn1cncc1CNc1ccc(-c2nc(CC(C)C)no2)cn1,7.108
4,NC(=O)NCC(=O)N1CCC2(CC1)c1ccccc1CC2O (centres undefined),-7.297
5,COCCn1c2c(ccc1=O)CCN(C(=O)Cc1cccs1)CC2,99.02
6,Cc1nc(CN2C[C@@H]3CN(C(=O)NC(C)C)C[C@@H]3C2=O)cs1.O=C(O)C(F)(F)F,4.242
7,CN(CCN1CCOCC1)C(=O)CCCOCCc1ccccc1,6.061
8,COc1ccc(CN2CCc3ncnc(C4CCOC4)c3CC2)cc1.O=C(O)C(F)(F)F (centres undefined),-16.69
9,Cc1cccc(C(C(=O)NCc2nc(-c3ncccn3)no2)N(C)C)c1 (centres undefined),-6.766
10,CCc1ccc2c(C3CN(CC4CCC4)C3)ncn2c1.O=C(O)C(F)(F)F,1.201
11,OC1(CNCc2noc(Cc3ccccc3)n2)CNCCOC1 (centres undefined),7.869
12,Cc1cccc(CS(=O)(=O)NCC(O)Cc2ccccc2)c1 (centres undefined),2.043
13,CC(CCc1ccccc1)NC(=O)Nc1cnn(CC(N)=O)c1 (centres undefined),-0.3012
14,COc1cccc([C@@H]2CN(C(=O)c3ccc(C)cc3O)C[C@H]2C(=O)O)c1,2.23
15,O=C(O)C(F)(F)F.O=C(c1cscn1)N1CC[C@@H]2[C@@H]1CCN2C1CCOCC1,97.96
16,CC(C)CCC(=O)Nc1ncn(CC(=O)N2CCCCCC2)n1,-19.43
17,CC(C(=O)N1CCC(Nc2cccnn2)CC1)n1cccn1 (centres undefined),60.47
18,CN(C)c1ccc(C(=O)N2CCCc3cc(OC(F)(F)F)ccc32)cn1,0.3128
19,CCNC(=O)[C@@H]1C[C@H](N)CN1C(=O)Cc1cc(C)ccc1C,-8.677
20,CCOc1ccccc1C(N)CC(C)C (centres undefined),-6.989
21,O=C(CCNC(=O)C1=Cc2ccccc2OC1)NCc1ccncc1,-4.464
22,O=C(O)C(F)(F)F.c1ccn(Cc2noc3c2CN(Cc2ccsc2)CC3)c1,-2.985
23,CCc1nccn1CCC(=O)N1C[C@H]2CC[C@@H]1CN(C(=O)N(C)C)C2,-6.839
24,CCC(CO)N(Cc1ccncc1)Cc1c[nH]nc1-c1ccc(F)cc1 (centres undefined),-8.532

row,Structure (SMILES),Percent Effect [%]
1,N#CCCN(C(=O)CN1CCCC1Cc1ccccc1)c1ccccc1 (centres undefined),14.76
2,CN(C)c1ccc(CC(=O)N2CCOCC(O)C2)cc1 (centres undefined),-50.44
3,CCc1nc(NC(=O)N(C)Cc2ccoc2)nn1C,2.955
4,NC(=O)c1c(SCCN2CCCCC2)sc2c(O)cc(=O)[nH]c12,88.72
5,COc1cccc(CCNC(=O)NC(C)C)c1O,-0.2442
6,COC1CCCN(C(=O)NCC(C)(C)SC)C1 (centres undefined),-6.562
7,Cc1nc(CN2CCN(c3ccc(SC(C)C)nn3)CC2)cs1,68.89
8,CN1CCO[C@@H]2CN(S(=O)(=O)c3ccccc3)C[C@@H]2C1.O=C(O)C(F)(F)F,98.27
9,O=C(NCc1cc[nH]n1)NCC(O)c1ccc(F)cc1F (centres undefined),2.33
10,CC(NC(=O)NCc1ccoc1)c1ccc2c(c1)CC(=O)N2 (centres undefined),110.9
11,COc1cc(C(C)=O)ccc1OCC(=O)N(Cc1ccsc1)C1CC1,-7.993
12,OC(CN1CC(n2cccn2)C1)c1ccc2c(c1)OCCO2 (centres undefined),-60.78
13,CC(C)c1nnc2n1CCN(C(=O)c1cn(-c3ccccc3)nn1)C2,113.1
14,Cl.O=C(OCC1CCCN1)c1cccc(NC(=O)c2ccco2)c1 (centres undefined),-13.38
15,O=C(c1cccnc1)N1C[C@@H]2CC[C@H](C1)N(Cc1cc(F)ccc1F)C2,-19.69
16,COC[C@@]12CCO[C@@H]1CCN(Cc1ccccc1F)C2.O=C(O)C(F)(F)F,-5.713
17,N#Cc1cccc(N2CCC(CO)(CCOc3ccccc3)CC2)n1,-8.445
18,CCOc1cccc(CNC(C)c2ccc(-n3ccnc3)cc2)c1O (centres undefined),-2.856
19,CCn1cc(NC(=O)C2CCN(Cc3ccccc3C#N)CC2)cn1,4.672
20,CC(=O)N1C[C@@H](c2ccsc2)[C@@H]2CN(Cc3ccccc3)CC[C@@H]21,3.604
21,CC(NC(=O)Cc1cccs1)c1nnc2n1CCCCC2 (centres undefined),-4.411
22,Cc1nn(C)c(N(C)C)c1CNCc1cccc(CN(C)C(C)C)c1,4.552
